Some test systems named below: T-47D breast; BT-549 breast; MDA-MB-435 melanoma; SW-620 colon; MCF7 breast; HCT-116 colon; HCC-2998 colon; KM12 colon.
Holding throughout (test): NCI-60 one-dose screen, 48 h (100 = growth as untreated, 0 = no growth, -100 = all killed)
Holding throughout (settings): 10 µM unless noted

The values that follow come from PubChem BioAssay (NCI).

Structures are written as SMILES. Where “and” joins values, the source holds several entries; their conditions need not be identical. Equal values may be shown once. The panel holds about 83,000 compounds, 20% with a hit somewhere; the sample as a whole holds those more often.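 Negative percent growth values reflect cell death: -40 means 40% of the cells present at the start died, and -100 means all died.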 Unmarked numbers belong to inactive results. Calls of active or inactive are those of the source. Rule for the calls: active = growth percent below 10; inactive = the rest.

Consider `CCCCC(NC(=O)CN1C(=O)/C(=C/C(C)=C/c2ccccc2)SC1=S)C(=O)O` (stereo not drawn), for which the growth is 105% with T-47D breast; 112% in the experiment with BT-549 breast; 104% in the experiment with MDA-MB-435 melanoma; 94.6% in the experiment with SW-620 colon; 93.3% in the experiment with MCF7 breast; 98.5% with HCT-116 colon. Further, the figures for the growth in the experiment on HCC-2998 colon and with KM12 colon were 110% and 102%, respectively.
In the case of `N#CC1=C(N)Oc2c(sc3c(Br)cccc23)C1c1ccccn1` (stereo not drawn), the growth in the experiment with T-47D breast is 34.3%; in the experiment with BT-549 breast it was 31.4%; in the experiment with MDA-MB-435 melanoma, 77.4%; with SW-620 colon, 34.8%; in the experiment with MCF7 breast, 18.8%; in the experiment with HCT-116 colon, 27.9%. The growth with HCC-2998 colon is 72.9%; in the experiment with KM12 colon it was 34.9%.
For the compound `CCOC(=O)CCCn1c(-c2ccccc2)cc(-c2ccccc2)c(C#N)c1=O`, the growth in the experiment with T-47D breast was 93.6%; in the experiment on BT-549 breast, 93.9%; in the experiment on MDA-MB-435 melanoma, 50%; in the experiment on SW-620 colon, 88.3%; in the experiment on MCF7 breast, 89.6%; in the experiment with HCT-116 colon, 75.5%. Also, the figures for the growth in the experiment on HCC-2998 colon and in the experiment on KM12 colon were 98.2% and 83.4%, respectively.
Take `COc1cc(C=O)ccc1Oc1ccc([N+](=O)[O-])cc1[N+](=O)[O-]`: the growth is 75.2% in the experiment on T-47D breast; 98% in the experiment on BT-549 breast; 112% in the experiment on MDA-MB-435 melanoma; 91.7% in the experiment with SW-620 colon; 99.2% in the experiment on MCF7 breast; 94.9% in the experiment on HCT-116 colon. In addition, the growth was 109% with HCC-2998 colon and 105% with KM12 colon.
In the case of `O=C(NCCCN1CCCCC1)c1ccc(-c2nc3ccc4[nH]ncc4c3c3c2CCCC3)cc1`, the growth is 86.9% in the experiment on T-47D breast; 31.4% with BT-549 breast; 26.7% in the experiment on MDA-MB-435 melanoma; 24.5% with SW-620 colon; 31.8% with MCF7 breast; 16.8% in the experiment with HCT-116 colon. Also, the growth with HCC-2998 colon was 76%; in the experiment on KM12 colon it was 20.6%.
`CCN1C(=O)N(c2ccccc2)C2NC(=S)N(/N=C/C=C/c3ccccc3)C21` (stereo not drawn): the growth in the experiment with T-47D breast was 38.2%; with BT-549 breast, -8.95% (active); in the experiment with MDA-MB-435 melanoma, -35.1% (active); in the experiment with SW-620 colon it was 26.5%; in the experiment with MCF7 breast, 3.24% (active); in the experiment on HCT-116 colon it was 2.69% (active). Also, the growth in the experiment with HCC-2998 colon was 17.6%; in the experiment on KM12 colon, 21%.
In the case of `CCOc1ccc(C(=O)Cc2ccccc2)cc1`, the growth with T-47D breast was 98% and 100%; in the experiment with BT-549 breast it was 113% and 116%; in the experiment on MDA-MB-435 melanoma it was 106% and 102%; in the experiment with SW-620 colon, 108% and 110%; in the experiment on MCF7 breast it was 103% and 104%; in the experiment with HCT-116 colon it was 107% and 110%. The growth with HCC-2998 colon is 106% and 98.2%; in the experiment on KM12 colon, 116% and 110%.
Regarding `CCCCC1COc2cccc3c2N1C=C/C3=C\C(=O)N(C)c1cccc(Cl)c1` (stereo not drawn), the growth in the experiment on T-47D breast is 88.7%; with BT-549 breast, 107%; in the experiment on MDA-MB-435 melanoma it was 101%; with SW-620 colon it was 102%; in the experiment on MCF7 breast, 104%; in the experiment with HCT-116 colon, 91.2%. Also, the growth was 111% in the experiment with HCC-2998 colon and 105% in the experiment with KM12 colon.
On to `O=C(/C=C/c1ccc(F)cc1)Nc1ncc(Cc2ccc(F)cc2)s1`, for which the growth was 28% in the experiment on T-47D breast; 67.3% in the experiment with BT-549 breast; -48.2% (active) in the experiment with MDA-MB-435 melanoma; 25.3% in the experiment on SW-620 colon; 17.9% with MCF7 breast; 29.4% in the experiment on HCT-116 colon. The growth in the experiment with HCC-2998 colon was 26.5%; in the experiment on KM12 colon, 20.9%.
On to `COC1=CC(c2ccc[nH]2)=N/C1=C\c1[nH]c(C)c(C(=O)Oc2ccccc2)c1C`, for which the growth in the experiment with T-47D breast is -65.7% (active); with BT-549 breast, -15.4% (active); in the experiment with MDA-MB-435 melanoma, -68.6% (active); in the experiment with SW-620 colon it was -20.9% (active); in the experiment with MCF7 breast, -54.7% (active); with HCT-116 colon, -82.1% (active). Further, the figures for the growth in the experiment on HCC-2998 colon and in the experiment on KM12 colon were -81.6% (active) and -66% (active), respectively.
Turning to `CN1CCN(c2ccc(/C=C/C(=O)c3ccc(O)cc3)cc2)CC1`, the growth with T-47D breast was 83.6%; in the experiment with BT-549 breast, 97.7%; in the experiment on MDA-MB-435 melanoma, 100%; in the experiment on SW-620 colon, 99.5%; with MCF7 breast, 89.7%; with HCT-116 colon, 99.2%. For the same compound, the growth in the experiment with HCC-2998 colon was 102%; in the experiment with KM12 colon, 101%.
`CCOC(=O)C1=C(C)N=C2SC=C(c3ccc(F)cc3)N2[C@H]1c1cn(-c2ccccc2)nc1-c1ccc(Cl)cc1`: the growth with T-47D breast is 79.6%; in the experiment on BT-549 breast, 93.1%; in the experiment with MDA-MB-435 melanoma it was 94.4%; in the experiment with SW-620 colon, 100%; in the experiment on MCF7 breast it was 87.2%; in the experiment on HCT-116 colon it was 90%. For the same compound, the growth in the experiment on HCC-2998 colon is 105%; in the experiment with KM12 colon it was 107%.
With `COc1cc(-c2nn(-c3cccc(NC(=O)CCN4CCN(C)CC4)c3)cc2-c2ccncc2)ccc1Cl`, the growth is 35.3% in the experiment on T-47D breast; 22.4% with BT-549 breast; -46.3% (active) in the experiment with MDA-MB-435 melanoma; 26.8% in the experiment on SW-620 colon; 17% in the experiment with HCT-116 colon; 54.7% with HCC-2998 colon. In the experiment with KM12 colon, the growth is 22.2%.
For `CCN(C(=O)N1CCN(c2cc3c(cc2F)c(=O)c(C(=O)O)cn3C2CC2)CC1)c1nc(-c2ccccc2)cs1`, the growth in the experiment with T-47D breast was 55.4%; with BT-549 breast, -9.57% (active); in the experiment on MDA-MB-435 melanoma, 27.3%; with SW-620 colon, 23.3%; in the experiment on MCF7 breast, 14.9%; in the experiment on HCT-116 colon, 6.31% (active). For the same compound, the results for the growth with HCC-2998 colon and in the experiment with KM12 colon were 21% and 21.1%, respectively.
On to `CCOC(=O)C(=Cc1ccc(C#N)cc1)C(=O)OCC`, for which the growth was 9.64% (active) in the experiment on T-47D breast; 47.3% in the experiment on BT-549 breast; 8.84% (active) in the experiment on MDA-MB-435 melanoma; 0.79% (active) with SW-620 colon; -13.1% (active) in the experiment with HCT-116 colon; 78.7% in the experiment with HCC-2998 colon. In the experiment with KM12 colon, the growth was 29.8%.
